NS1 inh: blocks influenza NS1 protein function; Potency, µM (top dose mostly 46.1 µM), for inactives: top-dose activity, positive = more growth; actives 0.4% (n = 270,000); calls by dose curve; also: actives are rising curves; nearly all actives have a fitted effect of over 50% in size
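OD600 was taken as the measure of yeast growth restored by compound in an NS1-expressing S. cerevisiae strain. Cells had been washed out of glucose medium and diluted 1:100 into galactose -URA medium, pH 6.0.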
SARS PLP yeast: inhibitors of SARS-CoV papain-like protease in yeast | S. cerevisiae expressing SARS-CoV PLpro, growth rescue | Potency, µM (doses to about 32.9 µM), inactives show at the highest dose activity, positive = growth rescue, actives largely listed as activators | actives 0.19% (n = 330,000); calls by dose curve; also: 0% is about no effect; nearly all actives have a fitted effect of over 55% in size
Pf growth 48h: inhibits P. falciparum growth in the first generation, 48 h. P. falciparum luciferase growth in erythrocytes, 48 h. Potency, µM (series often up to 28.7 µM), for inactives: top-dose activity change, negative = inhibition, usual class: inhibitors. actives 5.9% (n = 310,000). AID 504832; also: % is scaled to controls: 0 for no effect and ±100 for the full control effect
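Compounds are pin-transferred into medium, infected erythrocytes (2% hematocrit, 0.1% parasitemia final) are added, and plates sit one parasite generation at 37 C in 5% CO2. Detection reagent is then added and luminescence measured.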
Pf growth 96h: P. falciparum growth inhibition at 96 hour, primary screen for plastid delayed-death inhibitors; P. falciparum luciferase reporter growth, 96 h; Potency, µM (series often up to 28.7 µM), without a hit: top-dose activity change, negative = inhibition, hits mostly inhibitors; actives 6.9% (n = 320,000); AID 504834; also: % is scaled to controls: 0 for no effect and ±100 for the full control effect
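Infected RBCs, 2% Hct / 0.05% parasitemia final; luciferase-reporter P. falciparum; cpd 96 h, 37 C, 5% CO2; luciferase detection reagent; luminescence.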
AMA1-RON2 inh: AMA1-RON2 (P. falciparum) interaction inhibition | actives 0.2% (n = 360,000) | AlphaScreen AMA1-biotinylated RON2 peptide binding | Potency, µM (series often up to 58.2 µM), without a hit: top-dose activity change, negative = inhibition, usual class: inhibitors | AID 720542;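 also: 0% = vehicle wells and -100% = peptide control; nearly all actives have a fitted effect of over 45% in size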
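AMA1 (3D7) with his tag at 25 nM final met compounds first, then biotinylated RON2 peptide at 25 nM; detection used donor plus acceptor beads, 10 µg/mL apiece, read by AlphaScreen after 30 min at room temperature.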
HCV inhibitor: blocks hepatitis C virus; Huh7.5.1 HCVcc-Cre infection, luciferase reporter, 44 h; Potency, µM (series often up to 41.8 µM), without a hit: top-dose activity change, negative = inhibition, hits mostly inhibitors; actives 3.4% (n = 340,000); AID 651820; also: % is scaled to controls: 0 for no effect and ±100 for the full control effect
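Reporter virus HCVcc-Cre (~0.5 moi) infects cells exposed to compound; seeding density 1,000 cells/well with 4 h settling beforehand. Luminescence, 15 sec read, taken 44 h post-infection following a 15 min RT substrate incubation.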
* = called active by the depositor; ? = inconclusive; · = no result given; ! = a repeat was not active; [ ] = remark or other dose. A selection: hits, their analogues and other compounds. The true share with any hit is near 12%. Unless noted, calls follow the shape of the dose curve; as a rule, active = well fitted curve in the direction sought with a large enough effect; inconclusive = small, poorly fitted or top-dose-only effect, or another doubt; inactive = no such curve, though single readings can be large; an effect the other way counts as inactive or inconclusive. Potency is read from the fitted curve at half-maximal effect.

SMILES | NS1 inh | SARS PLP yeast | Pf growth 48h | Pf growth 96h | AMA1-RON2 inh | HCV inhibitor
Cc1cc(Cl)ccc1-c1nc(NCc2ccccc2)nc2ccsc12 | · | · | · | · | 34% | ·
FC(F)Oc1ccc(-c2csc(NNC3=NCCCCC3)n2)cc1 | · | -4% | ? | ? | 19% | ?
Cc1ccc([C@@H]2CC(=O)[C@@H]3CN(S(=O)(=O)c4ccc(C)cc4)[C@H](c4ccccc4F)C[C@@H]3N2S(=O)(=O)c2ccc(C)cc2)cc1 | · | · | · | · | 1% | ·
CCN(CC)CCOc1ccc2c(c1)C(=NO)c1cc(OCCN(CC)CC)ccc1-2 | -16% | 1% | 6.6µM* | 1.9µM* | -4% | 10µM*
O=C(/C=C/c1ccccc1[N+](=O)[O-])N1CCCCC1 | · | -1% | 36% | 12%[5.75 µM] | 0% | 0%
O=C(Cn1nnc(-c2ccccc2NC(=O)c2ccccc2F)n1)NC1CCCC1 | -3% | 21% | 6% | -6% | -5% | 6%
O=C(c1cnc(N2CCN(c3ncccn3)CC2)c2ccccc12)N1CCN(c2ccccn2)CC1 | -50% | 4% | ? | ? | -5% | ?
CN(c1ccccc1)S(=O)(=O)c1ccc(Cl)c(C(=O)NCC(c2ccco2)N2CCCC2)c1 (centres undefined) | · | -2% | ? | ? | -4% | ?
O=C(N/N=C/c1ccccn1)NC12CC3CC(CC(C3)C1)C2 | -33% | -2% | 0% | 51% | 36% | 12%
Cc1[nH]nc(-c2ccc(O)c(C)c2O)c1-c1cnn(-c2ccccc2)c1 | -54% | -9% | -12% | · | 15% | 4µM*
O=C(Nc1cc(S(=O)(=O)N2CCCCC2)ccc1Oc1ccccc1)C1=COCCO1 | 13% | 1% | 10µM* | 10µM* | -4% | 22µM*
CCCCn1c(N)c(N(CC(C)C)C(=O)CCCc2nc3ccccc3s2)c(=O)[nH]c1=O | · | 0% | ? | ? | 0% | 17%
O=C(c1cccc(C(=O)N2CCN(c3ccccc3)CC2)c1)N1CCN(c2ccccc2)CC1 | -1% | 4% | 13µM* | · | -11% | ?
Cc1cc(C(=O)Nc2sc3c(c2C#N)CCC(C(C)(C)C)C3)no1 (centres undefined) | -32% | 4% | · | 10µM* | -12% | -19%
CCCCC(=O)NCCc1ccc(OC)cc1 | 3% | 2% | · | 11% | 12% | 12%
CCCC(=O)c1cn(CC(=O)OC)c2ccccc12 | -10% | ? | 7% | 1µM* | 0% | 6%
Cc1cc(-c2ccc(S(=O)(=O)N(C)Cc3ccccc3)cc2)on1 | -1% | -3% | -5% | ? | 2% | 6%
CCOC(=O)c1c(C)n(C)c2ccc(OCC(O)Cn3nc(C)cc3C)cc12 (centres undefined) | -56% | -2% | ? | · | -12% | ?
COc1ccc(CCNC(=O)c2ccc(CS(=O)(=O)Cc3ccc(C)cc3)o2)cc1OC | · | · | · | · | -5% | ·
CN1CCN(c2c(F)cc3c(=O)c(C(=O)O)cn4c3c2OCN4C)CC1 | -2% | 0% | -30% | 15µM*! | 6% | 13%
O=C(O)c1cc2n(n1)C(C(F)(F)F)CC(C1CC1)N2 (centres undefined) | 4% | 2% | 2.1µM* | 52% | -9% | 4%
COc1ccc(NC(=O)c2cc(-c3ccccn3)nc3ccccc23)c(OC)c1 | · | -4% | · | · | -20% | ?
CCOC(=O)C1CCN(S(=O)(=O)c2cc(Br)cc3c2N(C(C)=O)C(C)C3)CC1 (centres undefined) | -16% | -6% | 8.3µM* | ? | 6% | -1%
Cc1cc(NC(=O)CSc2nc(-c3cccs3)nc3ccccc23)no1 | · | 0% | ? | 65% | -2% | ?
Cc1ccccc1OCC(=O)OCC(=O)NCC1CCCO1 (centres undefined) | -4% | 1% | 13% | -16% | -6% | 16%
SMILES | NS1 inh | SARS PLP yeast | Pf growth 48h | Pf growth 96h | AMA1-RON2 inh | HCV inhibitor
COc1ccc(-c2oc3ccc(-c4cc(OC)c(OC)c(OC)c4)cc3c2-c2ccc(OC)cc2)cc1 | · | · | · | · | -4% | -2%
CC(C)Nc1nc(-c2ccccc2)nc(-n2ccnc2)n1 | -34% | -13% | 2.3µM* | 3% | 20% | 2.8µM*
Cc1cccc(C)c1NC(=S)Nc1ccc(Cl)c(Cl)c1 | -35% | -1% | ? | -21% | 17% | 4%
CC(C)n1ncc2c(C(=O)NCCOc3ccccc3F)cc(C3CC3)nc21 | · | -7% | · | · | 2% | ?
CCOC(=O)c1cc(C#N)c(N2CCNCC2)nc1C(F)(F)F | -6% | 1% | ? | 99% | -4% | ?
CCOc1ccc2nc(NC(=S)NCc3ccccc3)sc2c1 | 2% | 24% | · | 4.1µM* | 46% | -11%
CC12CC(NC(=O)N1c1cccc(C(=O)N3CCN(c4ccccc4)CC3)c1)c1ccccc1O2 (centres undefined) | 5% | -5% | 8.3µM* | ? | -2% | -30%
CCCC(=O)Nc1nc(C)c(-c2csc(Nc3ccc(Cl)cc3)n2)s1 | ? | -16% | 0.83µM* | ? | 73% | -4%
CC(C)(C)c1cc(CCC(=O)NCc2ccccn2)cc(C(C)(C)C)c1O | -1% | -3% | ? | 12µM* | -1% | ·
C=CCN1C(=O)/C(=C2/Sc3ccccc3N2CC)SC1=S | 1% | 2% | ? | 85% | 5% | -26%
O=C(Cn1cc(Cl)c([N+](=O)[O-])n1)NCCC1=CCCCC1 | 4% | 2% | 9% | ? | 2% | -3%
Cc1nc2ccc(NS(=O)(=O)c3ccc4c(c3)OCCO4)cc2s1 | -20% | -2% | -17% | · | 3% | 3.2µM*
O=C(Nc1sc2c(c1C(=O)c1ccccc1)CCCC2)c1cccnc1 | 0% | -3% | 0% | 0.37µM* | -3% | ?
CC(=O)c1ccc(S(=O)(=O)NCC(=O)N2CCN(C/C=C/c3ccccc3)CC2)cc1 | · | 1% | 12µM* | 12µM* | 28%[11.6 µM] | -7%
CC1(C(=O)N2CC3(CC(c4cccc(NC(=O)COc5ccc(Cl)cc5)c4)=NO3)C[C@@H]2C(N)=O)CC1 (some centres undefined) | -4% | -2% | 13µM* | ? | 4% | ?
COc1ccc(CN2CCN(C(=O)c3cccc4ccccc34)CC2)cc1OC | 4% | 10% | -8% | ? | ? | -10%
COc1ccc(CC(=O)Nc2cc(S(=O)(=O)N3CCCCC3)ccc2C)cc1 | · | -2% | ? | ? | -13% | ?
